Data from PubChem BioAssay (Tox21).
“And” between values parts separate entries of the source, which are not always exact repeats. Equal values may be shown once. Results filed as inconclusive are left out. The source made the active and inactive calls. Unless noted, the call rests on the fitted dose curve; in most records, active means well fitted curve in the direction sought with a large enough effect in the repeat runs; inconclusive means weak or mixed curves; inactive means no such curve, though single readings can be large; an effect the other way counts as inactive or inconclusive.

Experiments:
[1] = qHTS assay to identify small molecule agonists of the estrogen receptor alpha (ER-alpha) signaling pathway in the presence of an antagonist - cell viability counter screen (AID 1259386);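 further: cells exposed to compounds for 22 h at 37 °C before the viability read; nearly all actives have a fitted effect of over 30% in size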; further: potency means the concentration at half of the fitted maximal effect
In short: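 The test measures whether compounds kill ER-alpha reporter cells (VM7Luc4E2) under antagonist co-treatment (ICI-182,780, 10.0nM). Fluorescence from CellTiter-Fluor is read after a 22hr exposure.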

[2] = target: Progesterone receptor (Homo sapiens) (UniProt P06401); assay: qHTS assay to identify small molecule agonists of the progesterone receptor (PR) signaling pathway (AID 1346784; calls by dose curve; further: nearly all actives have a fitted effect of over 30% in size)
In short: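 Fluorescence from LiveBLAzer B/G FRET substrate cleavage (2 hr, RT) reported PR activation in PR-UAS-bla HEK 293T cells treated 16 hr at 37C/5% CO2 with compounds; medium contained 2% charcoal-stripped FBS.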

[3] = target: Progesterone receptor (Homo sapiens) (UniProt P06401); assay: qHTS assay to identify small molecule antagonists of the progesterone receptor (PR) signaling pathway (AID 1346795; active means well fitted inhibition curve with a large enough effect in the signal ratio in the repeat runs, not every such curve was filed as active; the % refers to the signal ratio; further: potency means the concentration at half of the fitted maximal effect)
In short: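 Fluorescence intensity measured 2 hr after adding beta-lactamase FRET substrate to PR-UAS-bla HEK293T cells that had been co-treated 16 hr with compound and 1 nM R5020 (final concentration) in 2% charcoal-stripped FBS.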

[4] = qHTS assay to identify small molecule antagonists of the progesterone receptor (PR) signaling pathway - cell viability counter screen (AID 1346798); further: series mostly up to about 92 µM; nearly all actives have a fitted effect of over 50% in size
In short: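 CellTiter-Glo luminescence; PR-UAS-bla HEK293T, 3,000 cells/well; compound + R5020, 16 hr, 37C/5% CO2; 30 min RT before read.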

[5] = qHTS assay to identify small molecule agonists of the progesterone receptor (PR) signaling pathway - cell viability counter screen (AID 1346799; calls by dose curve; further: nearly all actives have a fitted effect of over 45% in size; further: potency means the concentration at half of the fitted maximal effect)
In short: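 In parallel with the beta-lactamase readout, cytotoxicity toward PR-UAS-bla HEK293T cells was measured by CellTiter-Glo luminescence following 16 hr compound incubation in 2% charcoal-stripped FBS medium.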

[6] = qHTS assay to identify small molecule antagonists of the TGF-beta/Smad signaling pathway - cell viability counter screen (AID 1346824); further: nearly all actives have a fitted effect of over 50% in size
In short: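 Cytotoxicity counter-screen run in the same wells as the beta-lactamase Smad reporter read: CellTiter-Glo luminescence after 30 min at room temperature. HEK 293T SBE-bla cells had 5 hr compound exposure at 37 C with TGF-beta1 (0.25 ng/mL stock).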

[7] = qHTS assay to identify small molecule agonists of the TGF-beta/Smad signaling pathway - cell viability counter screen (AID 1346829); further: nearly all actives have a fitted effect of over 45% in size; further: potency means the concentration at half of the fitted maximal effect
In short: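 Here the cytotoxicity of library compounds is measured in SBE-bla HEK 293T cells treated for 5 hr, using CellTiter-Glo added to wells already read for the beta-lactamase reporter.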

[8] = qHTS assay to identify small molecule agonists of the TGF-beta/Smad signaling pathway (AID 1346859; active means well fitted activation curve with a large enough effect in the signal ratio in the repeat runs, not every such curve was filed as active; the % refers to the signal ratio; further: series mostly up to about 77 µM)
In short: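 After overnight seeding, SBE-bla HEK 293T cells are dosed with compounds in DMSO and kept 5 hr at 37 C, 5% CO2. LiveBLAzer-type FRET substrate is then applied for 2 hr at room temperature.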

[9] = target: Thyrotropin-releasing hormone receptor (Homo sapiens) (UniProt P34981); assay: qHTS assay to identify small molecule agonists of the thyrotropin-releasing hormone receptor (TRHR) signaling pathway (AID 1346891; calls by dose curve;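 further: HEK293 cells expressing TRHR with calcium dye readout; series mostly up to about 58 µM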)
In short: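 Compounds were tested as agonists at 15 concentrations, in triplicate, on TRHR-Hek293 cells; calcium-sensitive dye fluorescence was recorded for 3 min following addition.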

[10] = Human pregnane X receptor (PXR) small molecule agonists, qHTS cell viability counter screen (AID 1346977); further: nearly all actives have a fitted effect of over 50% in size; further: potency means the concentration at half of the fitted maximal effect
In short: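 Viability counter screen: CellTiter-Fluor signal in PXR-Luc HepG2 cells, 24hr compound exposure, 37C, 5% CO2.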

[11] = Caspase-3/7 induction in HepG2 cells by small molecules, qHTS assay (AID 1346978); further: nearly all actives have a fitted effect of over 15% in size
In short: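 Caspase-3/7 induction was measured by Caspase-Glo 3/7 luminescence (30 min, room temperature) after a 17 hr compound exposure of wild-type HepG2 cells seeded at 2,000 per well and pre-incubated 5 hr.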

[12] = Caspase-3/7 induction in CHO-K1 cells by small molecules, qHTS cell viability counter screen (AID 1346979); further: nearly all actives have a fitted effect of over 35% in size; further: potency means the concentration at half of the fitted maximal effect
In short: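 Viability readout by fluorescence (CellTiter-Fluor) on wild-type CHO-K1 cells exposed for 16hr at 37C and 5% CO2 to compounds delivered in DMSO; reagent incubated 1hr before reading.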

[13] = Caspase-3/7 induction in CHO-K1 cells by small molecules, qHTS assay (AID 1346980); further: nearly all actives have a fitted effect of over 15% in size
In short: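 Luminescent Caspase-Glo 3/7 read (30min, room temperature) quantified apoptosis induction. Cells were wild-type CHO-K1, treated with compound for 17hr at 37 C and 5% CO2.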

[14] = Caspase-3/7 induction in HepG2 cells by small molecules, qHTS cell viability counter screen (AID 1346981); further: nearly all actives have a fitted effect of over 30% in size; further: potency means the concentration at half of the fitted maximal effect
In short: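 Treatment of HepG2 cells with DMSO-delivered compounds ran 16 hr at 37 C following a 5-hr pre-incubation of 2,000 cells/well. CellTiter-Fluor fluorescence, read after 1 hr, served as the viability measure in a qHTS format.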

[15] = target: Nuclear receptor subfamily 1 group I member 2 (Homo sapiens) (UniProt O75469); assay: Human pregnane X receptor (PXR) small molecule agonists, qHTS assay (AID 1346982); further: nearly all actives have a fitted effect of over 35% in size; further: potency means the concentration at half of the fitted maximal effect
In short: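 Stable HepG2 line reporting PXR-mediated CYP3A4 expression via luciferase. Treatment: 24 hr with compounds in DMSO at 37 C. Detection: ONE-Glo luminescence.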

[16] = target: Acetylcholinesterase (Homo sapiens) (UniProt P22303); assay: Acetylcholinesterase (AChE) small molecule antagonists: colormetric cell-based qHTS assay (AID 1347395; calls by dose curve; further: nearly all actives have a fitted effect of over 30% in size)
In short: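 Homogeneous whole-cell format. SH-SY5Y cells seeded overnight, dosed with compound (30 min, 37 C, 5% CO2), then given DTNB/acetylthiocholine cocktail for 90 min at 37 C; colorimetric signal.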

[17] = target: Acetylcholinesterase (Homo sapiens) (UniProt P22303); assay: Acetylcholinesterase (AChE) small molecule antagonists: enzyme-based qHTS assay (AID 1347397; calls by dose curve; further: nearly all actives have a fitted effect of over 55% in size); conditions: Potency: AChE enzyme activity inhibition
In short: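 Colorimetric DTNB readout of acetylthiocholine hydrolysis, 10 min at room temperature, after 30 min room-temperature exposure of 50 mU/mL recombinant human enzyme to compound; DMSO vehicle control.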

[18] = target: Thyrotropin-releasing hormone receptor (Homo sapiens) (UniProt P34981); assay: qHTS assay to identify small molecule antagonists of the thyrotropin-releasing hormone receptor (TRHR) signaling pathway (AID 1346877; active means well fitted inhibition curve with a large enough effect in the repeat runs, not every such curve was filed as active; further: series mostly up to about 51 µM)
In short: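 Overnight-plated (18 h, 37 °C) HEK293 cells expressing TRHR were dye-loaded 2 h, treated with compound, then stimulated with TRH at 1 nM final. Fluorescence intensity was captured every second for 3 min.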

Measured: Potency

Sequence of Progesterone receptor (Homo sapiens) (P06401 whole entry, looked up): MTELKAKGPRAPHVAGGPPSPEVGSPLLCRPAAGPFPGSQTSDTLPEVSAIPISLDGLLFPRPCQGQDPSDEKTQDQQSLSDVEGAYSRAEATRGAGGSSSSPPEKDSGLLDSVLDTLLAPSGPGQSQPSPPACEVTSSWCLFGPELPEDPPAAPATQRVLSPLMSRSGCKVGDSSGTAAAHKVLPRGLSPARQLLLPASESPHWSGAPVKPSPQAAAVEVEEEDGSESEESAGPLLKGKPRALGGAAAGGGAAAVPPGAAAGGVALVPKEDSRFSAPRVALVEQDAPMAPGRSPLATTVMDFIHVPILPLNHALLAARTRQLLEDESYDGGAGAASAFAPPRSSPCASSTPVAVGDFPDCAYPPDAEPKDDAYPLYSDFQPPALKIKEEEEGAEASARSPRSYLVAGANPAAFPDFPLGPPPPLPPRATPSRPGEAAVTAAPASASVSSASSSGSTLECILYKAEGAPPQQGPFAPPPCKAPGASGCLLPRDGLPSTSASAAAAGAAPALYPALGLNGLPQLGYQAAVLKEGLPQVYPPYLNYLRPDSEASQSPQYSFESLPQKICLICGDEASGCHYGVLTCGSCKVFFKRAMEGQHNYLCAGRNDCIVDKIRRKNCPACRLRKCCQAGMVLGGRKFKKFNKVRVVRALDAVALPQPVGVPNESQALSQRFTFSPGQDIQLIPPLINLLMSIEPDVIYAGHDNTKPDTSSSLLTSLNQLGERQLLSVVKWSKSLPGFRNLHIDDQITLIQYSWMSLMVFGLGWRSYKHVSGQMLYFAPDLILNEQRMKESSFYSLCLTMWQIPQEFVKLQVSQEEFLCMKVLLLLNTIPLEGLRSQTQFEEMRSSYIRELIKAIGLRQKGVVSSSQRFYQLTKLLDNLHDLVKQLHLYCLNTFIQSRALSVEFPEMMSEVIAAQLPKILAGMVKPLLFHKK
Sequence of Nuclear receptor subfamily 1 group I member 2 (Homo sapiens) (O75469 whole entry, looked up): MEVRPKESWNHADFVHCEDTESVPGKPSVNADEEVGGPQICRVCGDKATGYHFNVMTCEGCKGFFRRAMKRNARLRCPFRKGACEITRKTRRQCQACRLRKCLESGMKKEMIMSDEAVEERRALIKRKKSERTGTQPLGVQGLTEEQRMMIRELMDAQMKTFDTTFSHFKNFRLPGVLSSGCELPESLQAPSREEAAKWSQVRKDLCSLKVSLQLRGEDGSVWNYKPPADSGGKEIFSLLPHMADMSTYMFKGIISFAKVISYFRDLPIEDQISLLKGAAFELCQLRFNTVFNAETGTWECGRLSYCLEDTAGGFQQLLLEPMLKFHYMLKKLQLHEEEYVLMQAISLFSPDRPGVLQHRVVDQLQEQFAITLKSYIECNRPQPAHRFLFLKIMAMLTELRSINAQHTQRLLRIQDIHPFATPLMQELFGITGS
Sequence of Acetylcholinesterase (Homo sapiens) (P22303 whole entry, looked up): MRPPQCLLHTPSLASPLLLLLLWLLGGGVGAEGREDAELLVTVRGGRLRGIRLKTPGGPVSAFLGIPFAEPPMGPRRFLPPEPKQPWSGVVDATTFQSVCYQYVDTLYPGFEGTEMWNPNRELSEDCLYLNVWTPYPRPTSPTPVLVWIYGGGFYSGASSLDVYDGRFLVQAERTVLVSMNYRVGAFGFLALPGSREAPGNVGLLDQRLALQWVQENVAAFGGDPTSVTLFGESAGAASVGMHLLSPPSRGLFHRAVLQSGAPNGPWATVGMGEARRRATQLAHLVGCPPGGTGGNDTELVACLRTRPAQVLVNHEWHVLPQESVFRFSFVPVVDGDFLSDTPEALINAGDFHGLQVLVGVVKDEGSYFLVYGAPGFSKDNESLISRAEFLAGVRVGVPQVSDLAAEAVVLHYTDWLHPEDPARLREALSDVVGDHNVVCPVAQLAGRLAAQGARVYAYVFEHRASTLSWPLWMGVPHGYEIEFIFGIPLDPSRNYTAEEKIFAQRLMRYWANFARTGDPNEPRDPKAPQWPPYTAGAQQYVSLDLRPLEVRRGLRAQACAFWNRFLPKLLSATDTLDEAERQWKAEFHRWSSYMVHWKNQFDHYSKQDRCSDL
Sequence of Thyrotropin-releasing hormone receptor (Homo sapiens) (P34981 whole entry, looked up): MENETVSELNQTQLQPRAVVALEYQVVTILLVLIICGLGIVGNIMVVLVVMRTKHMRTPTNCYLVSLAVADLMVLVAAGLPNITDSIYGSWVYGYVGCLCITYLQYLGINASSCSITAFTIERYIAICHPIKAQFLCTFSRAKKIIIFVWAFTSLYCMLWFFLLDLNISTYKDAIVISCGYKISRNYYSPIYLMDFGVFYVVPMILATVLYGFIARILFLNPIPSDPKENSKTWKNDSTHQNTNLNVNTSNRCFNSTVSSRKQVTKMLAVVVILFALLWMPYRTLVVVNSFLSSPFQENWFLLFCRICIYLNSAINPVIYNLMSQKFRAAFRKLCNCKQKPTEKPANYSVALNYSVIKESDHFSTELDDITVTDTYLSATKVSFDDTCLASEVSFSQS

CCCCCCC#N
not listed: [18]
inactive: all other assays above

O=C(C(Cl)(Cl)Cl)C(Cl)(Cl)Cl
not listed: [12]
inactive: all other assays above

C=CC(=O)OCC(C)C
active: [15] 48.2 µM
not listed: [14]
inactive: all other assays above

C=CC(=O)OCC(C)O (stereo unspecified)
not listed: [4] | [12]
inactive: all other assays above

Nc1nc(=S)[nH][nH]1
not listed: [4]
inactive: all other assays above

CNC(C)Cc1ccccc1OC (stereo unspecified)
not listed: [4]
inactive: all other assays above

N#Cc1ccc(Cl)cc1
not listed: [4] | [18]
inactive: all other assays above

COP(=S)(OC)Oc1ccc([N+](=O)[O-])cc1Cl
active: [1] 48.6 µM | [10] 34.4 µM | [12] 68.6 µM | [14] 61.1 µM
not listed: [4]
inactive: all other assays above

O=C(O)C1(c2ccc3c(c2)OC[C@H](Cc2ccc(-c4ccccc4)cc2)[C@H]3O)CCCC1
inactive: [1] | [2] | [6] | [7] | [11] | [13] | [14] | [16] | [17]
active: [3] 48.6 µM

Clc1cc(C(Cl)(Cl)Cl)cnc1Cl
active: [12] 61.1 µM | [15] 54.5 µM
not listed: [4] | [8] | [10] | [11] | [14] | [18]
inactive: all other assays above

CC1(C)CCC(Cc2ccc(Cl)cc2)C1(O)Cn1cncn1 (stereo unspecified)
active: [3] 4.33 µM | [12] 68.6 µM | [15] 9.69 µM
not listed: [4] | [10] | [14] | [18]
inactive: all other assays above

O=S1OC[C@@H]2[C@H](CO1)[C@]1(Cl)C(Cl)=C(Cl)[C@@]2(Cl)C1(Cl)Cl (stereo partly specified)
active: [3] 30.6 µM | [15] 30.6 µM
inactive: [1] | [2] | [4] | [5] | [6] | [7] | [8] | [11] | [14]

C(=NC1CCCCC1)=NC1CCCCC1
active: [7] 49.3 µM | [12] 13.8 µM | [15] 61.5 µM and 54.5 µM
not listed: [4] | [5] | [8] | [10] | [14]
inactive: all other assays above

CC1C(=O)C[C@]2(C(C)C)C[C@H]12 (stereo partly specified)
not listed: [9] | [12] | [15] | [18]
inactive: all other assays above

ClP(Cl)(Cl)(Cl)Cl
not listed: [4] | [12] | [13]
inactive: all other assays above

CC(C)(CCl)C(=O)Cl
active: [5] 48.5 µM
not listed: [4] | [15]
inactive: all other assays above

Brc1ccc(Oc2ccccc2)cc1
not listed: [4]
inactive: all other assays above

CCOS(C)(=O)=O
not listed: [9] | [10] | [18]
inactive: all other assays above
